# PubChem BioAssay
# For some of these results: Entries with a potency or affinity are not part of this list. Calls of active or inactive are those of the source.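 Rule for the calls, unless noted: active = primary screen active and over 50% activation in each of two duplicate runs; inactive = the rest.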
# Assays:
# [1] = test system: TRPC4 beta (transient receptor potential cation channel C4), mouse; assay: TRPC4 cation channel opening, retest – cell-based, Fluo4 calcium, HEK293 TRPC4beta/mu-opioid, duplicates, 10 µM, confirmation (AID 2426;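 active = fluorescence ratio normalized to control raised more than 50% in primary screen plus both repeat runs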;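 for activation: percent rise of integrated ratio over buffer wells lacking compound which define 0%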); details: Fluo4 calcium fluorescence, at 10 µM; hits give high values
# [2] = test system: transient receptor potential cation channel C4 beta (TRPC4), mouse; assay: TRPC4 cation channel opening, second retest – cell-based, second round, Fluo4, HEK293 TRPC4beta/mu-opioid, 1 µM, confirmation (AID 2461); details: Fluo4 calcium fluorescence, at 1 µM; hits give high values;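 for activation: 0% = wells without test compound as baseline of integrated fluorescence ratio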
# [3] = test system: TRPC4 (transient receptor potential cation channel C4 beta), mouse; assay: potentiation of DAMGO EC20 TRPC4 response – cell-based, second round, Fluo-4, HEK293 TRPC4beta/mu-opioid, 1 µM, confirmation (AID 2554;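 active = primary screen hit whose fluorescence ratio, in both repeats, exceeds the weak agonist control mean by 3 SD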); details: DAMGO EC20, Fluo-4 calcium flux, at 1 µM; hits give high values
# [4] = test system: TRPC4 beta (transient receptor potential cation channel C4), mouse; assay: potentiation of DAMGO EC20 TRPC4 response – cell-based, Fluo-4, HEK293 TRPC4beta/mu-opioid, confirmation (AID 2555;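 active = primary screen hit whose calcium fluorescence ratio, in both repeats, exceeds the weak agonist control mean by 3 SD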); details: DAMGO EC20, Fluo-4 calcium flux, at 10 µM; hits give high values
# [5] = biological target: Short transient receptor potential channel 4 (Mus musculus) (UniProt Q9QUQ5); assay: blockers of DAMGO-evoked TRPC4 calcium flux – cell-based, Fluo4, HEK293 TRPC4beta/mu-opioid, confirmation (AID 2636;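 active = calcium signal cut by more than 3 SD below the full-agonist control yet still positive, in both repeats and the earlier primary screen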); details: at 10 µM; hits give high values
# [6] = biological target: Short transient receptor potential channel 4 (Mus musculus) (UniProt Q9QUQ5); assay: blockers of DAMGO-evoked TRPC4 calcium flux – cell-based, second round, Fluo4, HEK293 TRPC4beta/mu-opioid, 1 µM, confirmation (AID 2637;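 active = calcium signal ratio cut to more than 3 SD under the fully stimulated control mean yet still positive, in both repeats and the primary screen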); details: at 1 µM; hits give high values
# [7] = biological target: Short transient receptor potential channel 4 (Mus musculus) (UniProt Q9QUQ5); assay: potentiation of DAMGO-evoked TRPC4 calcium signal – cell-based, HEK293 TRPC4/mu-opioid, Fluo-4 calcium, EC20 DAMGO, dose response (AID 434941;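 active = earlier screen potentiator hit that boosts the TRPC4 ion channel at some dose, with a dose response; inactive = no potentiation, no dose response, or not a prior hit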;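 note: calcium entry triggered by an EC20 dose of DAMGO at the co-expressed mu-opioid receptor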)
# [8] = biological target: Short transient receptor potential channel 4 (Mus musculus) (UniProt Q9QUQ5); assay: block of DAMGO-driven TRPC4 calcium entry – cell-based, HEK293 TRPC4/mu-opioid, Fluo-4 calcium, dose response (AID 434942;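 active = primary screen inhibitor hit that blocks the TRPC4 channel at some tested dose, yielding a dose curve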)
# [9] = biological target: Short transient receptor potential channel 6 (Mus musculus) (UniProt Q61143); assay: TRPC6 blockade by TRPC4 inhibitor hits – cell-based, HEK293, membrane potential dye, duplicate, selectivity assay for TRPC4 inhibitor project, confirmation (AID 434948;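 active = active in primary screen and both duplicates, each dropping signal beyond three positive-control SD with fluorescence still positive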); details: HEK293 TRPC6, membrane potential dye fluorescence, at 10 µM, stimulated with maximal-effect acetylcholine; hits give high values
# [10] = biological target: Short transient receptor potential channel 6 (Mus musculus) (UniProt Q61143); assay: TRPC6 opening by TRPC4 activator hits – cell-based, HEK293, membrane potential dye, duplicate, selectivity assay for TRPC4 activator project, confirmation (AID 434950;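 active = membrane potential signal rise above negative control mean plus 3 SD in both duplicates, also active in the earlier TRPC4 screen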;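 for activation: 0% = buffer only wells and 100% = acetylcholine maximal-effect wells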); details: HEK293 TRPC6, membrane potential fluorescence, at 10 µM; activation: hits give high values; outcome: activation
# [11] = biological target: Short transient receptor potential channel 6 (Mus musculus) (UniProt Q61143); assay: positive modulators of mouse TRPC6 channel – HEK293 cells, membrane potential dye, duplicate, selectivity assay for TRPC4 potentiator project, confirmation (AID 434952;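 active = compound raising the membrane signal above positive-control mean plus 3 SD in both repeats, and a primary screen hit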); details: HEK293 TRPC6, membrane potential dye fluorescence, at 10 µM, maximal acetylcholine added after compound; hits give high values
# [12] = biological target: Short transient receptor potential channel 4 (Mus musculus) (UniProt Q9QUQ5); assay: calcium flux activators in TRPC4/5HT1a cells, counter-screen for TRPC4 activator project, cell-based, second counter screen, HEK293 TRPC4/5HT1a, Fluo-4 (AID 434977;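 active = calcium signal rise above buffer-control mean plus 5 SD in both duplicates, and also a hit in the primary screen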;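 for activation: plate controls were assay buffer for no effect and maximal serotonin response for full effect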); details: Fluo-4 calcium flux, at 10 µM; hits give high values
# [13] = serotonin-gated TRPC4 signal block – cell-based, second counter screen, HEK293 TRPC4/5HT1a, Fluo-4, counter-screen for TRPC4 inhibitor project, confirmation (AID 434978;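 active = primary screen active whose calcium signal fell more than 3 SD beyond the full-serotonin control mean in both duplicate plates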;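 note: serotonin given first at submaximal then at maximal dose after compound preincubation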); details: Fluo-4 calcium flux, at 10 µM, serotonin added to trigger calcium flux; hits give high values
# [14] = test system: TRPC4 (mouse), co-expressed with 5HT1a in HEK293; assay: enhancement of serotonin-evoked TRPC4 response – cell-based, second counter screen, HEK293 TRPC4/5HT1a, Fluo-4, counter-screen for TRPC4 potentiator project, confirmation (AID 434979;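 active = signal rise over 3 SD above mean of control wells given weak agonist, in both repeats and first screen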); details: Fluo-4 calcium flux, at 10 µM, serotonin added at its EC20 dose; hits give high values
# [15] = nonspecific calcium rise without TRPC4 – cell-based, HEK293 mu-opioid receptor line, counter-screen for TRPC4 activator project, confirmation (AID 449723;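 active = hit in primary screen, with calcium signal over 5 SD above buffer well mean in both duplicates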;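 note: counter screen cells carry the mu-opioid receptor alone and lack TRPC4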); details: HEK293 mu-opioid cells, Fluo-4 calcium fluorescence, at 10 µM; hits give high values
# [16] = nonspecific potentiation of DAMGO calcium response – cell-based, HEK293 mu-opioid receptor line, counter-screen for TRPC4 allosteric potentiator project, confirmation (AID 449724;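 active = calcium signal rise more than 3 SD above the low-dose agonist control mean, in both duplicate plates and the primary screen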); details: HEK293 mu-opioid receptor cells, Fluo-4 calcium flux, at 10 µM, compound added before EC20 DAMGO stimulus; hits give high values
# Sequence of Short transient receptor potential channel 6 (Mus musculus) (Q61143 whole entry, looked up): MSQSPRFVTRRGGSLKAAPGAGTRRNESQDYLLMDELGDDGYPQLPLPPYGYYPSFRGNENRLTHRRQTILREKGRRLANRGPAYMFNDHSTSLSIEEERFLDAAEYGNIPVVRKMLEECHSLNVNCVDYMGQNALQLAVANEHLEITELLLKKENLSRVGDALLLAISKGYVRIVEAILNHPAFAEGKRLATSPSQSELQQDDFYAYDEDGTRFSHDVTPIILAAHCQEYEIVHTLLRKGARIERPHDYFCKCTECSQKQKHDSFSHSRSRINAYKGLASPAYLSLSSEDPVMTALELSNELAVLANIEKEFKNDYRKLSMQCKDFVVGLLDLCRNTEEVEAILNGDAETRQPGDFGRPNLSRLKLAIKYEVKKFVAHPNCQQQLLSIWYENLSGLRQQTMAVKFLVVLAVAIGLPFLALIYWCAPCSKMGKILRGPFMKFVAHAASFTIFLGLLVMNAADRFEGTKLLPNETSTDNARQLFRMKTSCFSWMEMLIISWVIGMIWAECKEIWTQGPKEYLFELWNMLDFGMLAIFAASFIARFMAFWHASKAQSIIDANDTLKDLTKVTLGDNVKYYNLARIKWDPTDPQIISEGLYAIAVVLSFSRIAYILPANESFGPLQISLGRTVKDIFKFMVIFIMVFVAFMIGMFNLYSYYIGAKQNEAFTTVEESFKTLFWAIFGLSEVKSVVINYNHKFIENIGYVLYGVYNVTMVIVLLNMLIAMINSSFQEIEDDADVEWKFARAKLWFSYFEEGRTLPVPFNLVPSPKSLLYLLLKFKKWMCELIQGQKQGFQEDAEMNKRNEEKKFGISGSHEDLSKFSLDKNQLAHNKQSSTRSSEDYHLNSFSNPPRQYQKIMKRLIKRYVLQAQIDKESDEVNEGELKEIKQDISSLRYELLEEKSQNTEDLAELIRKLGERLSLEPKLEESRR
# Sequence of Short transient receptor potential channel 4 (Mus musculus) (Q9QUQ5 whole entry, looked up): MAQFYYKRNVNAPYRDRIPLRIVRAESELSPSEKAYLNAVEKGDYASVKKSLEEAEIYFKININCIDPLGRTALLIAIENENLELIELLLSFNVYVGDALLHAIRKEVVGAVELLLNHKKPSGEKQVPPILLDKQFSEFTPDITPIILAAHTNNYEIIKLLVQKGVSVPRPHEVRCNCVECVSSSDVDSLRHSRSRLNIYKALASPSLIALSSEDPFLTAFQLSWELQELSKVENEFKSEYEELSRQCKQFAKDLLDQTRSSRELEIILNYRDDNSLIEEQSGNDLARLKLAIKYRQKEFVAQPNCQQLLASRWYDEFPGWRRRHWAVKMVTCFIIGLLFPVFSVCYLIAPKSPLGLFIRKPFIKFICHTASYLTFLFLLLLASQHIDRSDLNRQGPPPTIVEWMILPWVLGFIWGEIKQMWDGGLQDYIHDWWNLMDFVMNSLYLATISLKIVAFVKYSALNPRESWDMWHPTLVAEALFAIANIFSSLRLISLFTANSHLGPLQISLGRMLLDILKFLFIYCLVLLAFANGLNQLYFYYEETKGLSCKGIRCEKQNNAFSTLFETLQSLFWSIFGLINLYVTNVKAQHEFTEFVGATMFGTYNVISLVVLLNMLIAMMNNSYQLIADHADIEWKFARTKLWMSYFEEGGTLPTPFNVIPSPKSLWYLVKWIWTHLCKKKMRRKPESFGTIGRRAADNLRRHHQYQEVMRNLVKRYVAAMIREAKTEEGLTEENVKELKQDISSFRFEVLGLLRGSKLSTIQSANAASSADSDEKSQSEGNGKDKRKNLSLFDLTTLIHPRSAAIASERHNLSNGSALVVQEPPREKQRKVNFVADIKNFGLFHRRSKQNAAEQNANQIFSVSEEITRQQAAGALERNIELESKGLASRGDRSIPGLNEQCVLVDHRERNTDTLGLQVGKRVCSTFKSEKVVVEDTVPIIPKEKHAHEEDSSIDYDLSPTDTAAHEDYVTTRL
structure (smiles),measurement,setting,value
Cc1c(Cl)cccc1NC(=S)NCC(c1cccnc1)N(C)C (stereo not drawn),outcome,[1],inactive
same,activation,[2],103% (active)
same,outcome,[3],inactive
same,outcome,[4],inactive
same,outcome,[5],inactive
same,outcome,[6],inactive
same,outcome,[7],inactive
same,outcome,[8],inactive
same,outcome,[9],inactive
same,activation,[10],47.5% (active)
same,outcome,[11],inactive
same,outcome,[12],inactive
same,outcome,[13],inactive
same,outcome,[14],inactive
same,outcome,[15],inactive
same,outcome,[16],inactive
Cc1cc(N2CCN(C)CC2)ccc1NC(=O)c1ccc(-c2ccc(Cl)cc2)o1,outcome,[1],inactive
same,outcome,[2],inactive
same,outcome,[3],inactive
same,outcome,[4],inactive
same,outcome,[5],inactive
same,outcome,[6],inactive
same,outcome,[7],inactive
same,outcome,[8],inactive
same,outcome,[9],inactive
same,outcome,[10],inactive
same,outcome,[11],inactive
same,outcome,[12],inactive
same,outcome,[13],inactive
same,outcome,[14],inactive
same,outcome,[15],inactive
same,outcome,[16],inactive
CCN1CCN(c2ccc(S(=O)(=O)N3CCOCC3)cc2NC(=O)c2ccccc2SC)CC1,activation,[1],316% (active)
same,activation,[2],110% (active)
same,outcome,[3],inactive
same,outcome,[4],inactive
same,outcome,[5],inactive
same,outcome,[6],inactive
same,outcome,[7],inactive
same,outcome,[8],inactive
same,outcome,[9],inactive
same,outcome,[10],inactive
same,outcome,[11],inactive
same,activation,[12],81.4% (active)
same,outcome,[13],inactive
same,outcome,[14],inactive
same,outcome,[15],inactive
same,outcome,[16],inactive
COc1ccccc1/C=C/CN1CCCC(CCC(=O)NCc2ccccc2F)C1 (stereo not drawn),activation,[1],98% (active)
same,activation,[2],51% (active)
same,outcome,[3],inactive
same,outcome,[4],inactive
same,inhibition,[5],53% (active)
same,outcome,[6],inactive
same,outcome,[7],inactive
same,outcome,[8],inactive
same,outcome,[9],inactive
same,activation,[10],44% (active)
same,outcome,[11],inactive
same,activation,[12],32.5% (active)
same,outcome,[13],inactive
same,outcome,[14],inactive
same,outcome,[15],inactive
same,outcome,[16],inactive
Cc1ccccc1Cn1c(CN2CCc3ccccc3C2)nc2c1c(=O)n(C)c(=O)n2C,activation,[1],163% (active)
same,outcome,[2],inactive
same,potentiation,[3],6% (active)
same,potentiation,[4],46% (active)
same,outcome,[5],inactive
same,outcome,[6],inactive
same,outcome,[7],inactive
same,outcome,[8],inactive
same,outcome,[9],inactive
same,activation,[10],71% (active)
same,outcome,[11],inactive
same,outcome,[12],inactive
same,outcome,[13],inactive
same,potentiation,[14],88.5% (active)
same,outcome,[15],inactive
same,outcome,[16],inactive
CN(C)C(CNC(=O)Cc1ccc([N+](=O)[O-])cc1)c1ccccc1 (stereo not drawn),activation,[1],161% (active)
same,activation,[2],124% (active)
same,outcome,[3],inactive
same,outcome,[4],inactive
same,outcome,[5],inactive
same,outcome,[6],inactive
same,outcome,[7],inactive
same,outcome,[8],inactive
same,outcome,[9],inactive
same,outcome,[10],inactive
same,outcome,[11],inactive
same,outcome,[12],inactive
same,outcome,[13],inactive
same,outcome,[14],inactive
same,outcome,[15],inactive
same,outcome,[16],inactive
CN1CCN(c2ccc(NC(=O)c3ccc(-c4cccc([N+](=O)[O-])c4)o3)cc2)CC1,activation,[1],87% (active)
same,outcome,[2],inactive
same,outcome,[3],inactive
same,outcome,[4],inactive
same,outcome,[5],inactive
same,outcome,[6],inactive
same,outcome,[7],inactive
same,outcome,[8],inactive
same,outcome,[9],inactive
same,outcome,[10],inactive
same,outcome,[11],inactive
same,outcome,[12],inactive
same,outcome,[13],inactive
same,outcome,[14],inactive
same,outcome,[15],inactive
same,outcome,[16],inactive
O=C(O)C1C2C=CC(C2)C1C(=O)NC1CCN(Cc2ccccc2)CC1 (stereo not drawn),activation,[1],155% (active)
same,outcome,[2],inactive
same,outcome,[3],inactive
same,outcome,[4],inactive
same,outcome,[5],inactive
same,outcome,[6],inactive
same,outcome,[7],inactive
same,outcome,[8],inactive
same,outcome,[9],inactive
same,activation,[10],32% (active)
same,outcome,[11],inactive
same,activation,[12],44.3% (active)
same,outcome,[13],inactive
same,outcome,[14],inactive
same,outcome,[15],inactive
same,outcome,[16],inactive
CCc1ccc(C(=O)c2cnc3ccc(OC)cc3c2N2CCN(CC)CC2)cc1,activation,[1],283% (active)
same,outcome,[2],inactive
same,outcome,[3],inactive
same,outcome,[4],inactive
same,outcome,[5],inactive
same,outcome,[6],inactive
same,outcome,[7],inactive
same,outcome,[8],inactive
same,outcome,[9],inactive
same,outcome,[10],inactive
same,outcome,[11],inactive
same,outcome,[12],inactive
same,outcome,[13],inactive
same,outcome,[14],inactive
same,outcome,[15],inactive
same,outcome,[16],inactive
COc1cc2ccccc2cc1C(=O)NCC(c1cccs1)N(C)C (stereo not drawn),activation,[1],164% (active)
same,outcome,[2],inactive
same,outcome,[3],inactive
same,outcome,[4],inactive
same,outcome,[5],inactive
same,outcome,[6],inactive
same,outcome,[7],inactive
same,outcome,[8],inactive
same,outcome,[9],inactive
same,activation,[10],59.5% (active)
same,outcome,[11],inactive
same,outcome,[12],inactive
same,outcome,[13],inactive
same,outcome,[14],inactive
same,outcome,[15],inactive
same,outcome,[16],inactive
Cc1ccn(CC(=O)NC2CCCN(Cc3ccc(CC(C)C)cc3)C2)n1 (stereo not drawn),activation,[1],170% (active)
same,outcome,[2],inactive
same,outcome,[3],inactive
same,outcome,[4],inactive
same,outcome,[5],inactive
same,outcome,[6],inactive
same,outcome,[7],inactive
same,outcome,[8],inactive
same,outcome,[9],inactive
same,activation,[10],61% (active)
same,outcome,[11],inactive
same,activation,[12],50.5% (active)
same,outcome,[13],inactive
same,outcome,[14],inactive
same,outcome,[15],inactive
same,outcome,[16],inactive
CCc1cccc(C)c1NC(=S)NCC(c1cccnc1)N(C)C (stereo not drawn),activation,[1],80% (active)
same,activation,[2],82% (active)
same,outcome,[3],inactive
same,outcome,[4],inactive
same,outcome,[5],inactive
same,outcome,[6],inactive
same,outcome,[7],inactive
same,outcome,[8],inactive
same,outcome,[9],inactive
same,outcome,[10],inactive
same,outcome,[11],inactive
same,outcome,[12],inactive
same,outcome,[13],inactive
same,outcome,[14],inactive
same,outcome,[15],inactive
same,outcome,[16],inactive
O=C(O)C1C2C=CC(C2)C1C(=O)N1CCN(C/C=C/c2ccccc2)CC1 (stereo not drawn),activation,[1],71% (active)
same,outcome,[2],inactive
same,outcome,[3],inactive
same,outcome,[4],inactive
same,outcome,[5],inactive
same,outcome,[6],inactive
same,outcome,[7],inactive
same,outcome,[8],inactive
same,outcome,[9],inactive
same,activation,[10],26% (active)
same,outcome,[11],inactive
same,activation,[12],12.8% (active)
same,outcome,[13],inactive
same,outcome,[14],inactive
same,outcome,[15],inactive
same,outcome,[16],inactive
